How the values were obtained:
Assay in all cases: PBM binding z-score (relative to random genomic background probes); higher = stronger binding; sequences stand for … in GC…GCGATTGACAGCGTAGAATGAAGG
[1] = system: FXR:RXRa (NR concentration 270 nM, RXRa partner concentration 90 nM)
Outline: (§1)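 Binding buffer was PBS pH 7.4 with 2% milk, 0.02% Triton X-100, 1 mM DTT, 0.2 mg/mL BSA and 0.4 mg/ml salmon testes DNA. In it, ligand-free nuclear receptor dimers were incubated 1 h on custom Agilent 4×180K protein-binding microarrays carrying double-stranded probes. Antibodies against each partner (one per run) detected binding, and z-scores were calculated against random background probes after regression normalization of scanned fluorescence.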

[2] = system: LXRa:RXRa (NR concentration 270 nM, RXRa partner concentration 90 nM)
Outline: as §1

[3] = system: LXRa homodimer (NR concentration 270 nM)
Outline: as §1

[4] = system: LXRb:RXRa (NR concentration 270 nM, RXRa partner concentration 90 nM)
Outline: as §1

[5] = system: LXRb homodimer (NR concentration 270 nM)
Outline: as §1

[6] = system: PPARa:RXRa (NR concentration 270 nM, RXRa partner concentration 90 nM)
Outline: as §1

[7] = system: PPARg:RXRa (NR concentration 180 nM, RXRa partner concentration 90 nM)
Outline: as §1

[8] = system: PPARg:RXRa 270nM:90nM, anti-RXR (NR concentration 270 nM, RXRa partner concentration 90 nM)
Outline: as §1

[9] = system: PPARg:RXRa 30nM:10nM, anti-RXR (NR concentration 30 nM, RXRa partner concentration 10 nM)
Outline: as §1

[10] = system: PPARg:RXRa 90nM:30nM, anti-RXR (NR concentration 90 nM, RXRa partner concentration 30 nM)
Outline: as §1

[11] = system: PPARg:RXRa DBDmut IVT, anti-RXR (DBD mutation: RXRa K156A/R161A, NR concentration 270 nM, RXRa partner concentration 90 nM)
Outline: as §1

[12] = system: PPARg:RXRa IVT, anti-PPARg (NR concentration 270 nM, RXRa partner concentration 90 nM)
Outline: as §1

[13] = system: PPARg DBDmut:RXRa IVT, anti-PPARg (DBD mutation: PPARg1 K132A/R137A, NR concentration 270 nM, RXRa partner concentration 90 nM)
Outline: as §1

[14] = system: PPARg DBDmut IVT, anti-PPARg (DBD mutation: PPARg1 K132A/R137A, NR concentration 270 nM)
Outline: as §1

[15] = system: PPARg homodimer (NR concentration 180 nM)
Outline: as §1

[16] = system: PXR:RXRa (NR concentration 270 nM, RXRa partner concentration 90 nM)
Outline: as §1

[17] = system: PXR homodimer (NR concentration 270 nM)
Outline: as §1

[18] = system: RARa:RXR (NR concentration 270 nM, RXRa partner concentration 90 nM)
Outline: as §1

[19] = system: RARa homodimer (NR concentration 270 nM)
Outline: as §1

[20] = system: RARb:RXRa (NR concentration 270 nM, RXRa partner concentration 90 nM)
Outline: as §1

| Sequence | PBM binding z-score [1] | PBM binding z-score [2] | PBM binding z-score [3] | PBM binding z-score [4] | PBM binding z-score [5] | PBM binding z-score [6] | PBM binding z-score [7] | PBM binding z-score [8] | PBM binding z-score [9] | PBM binding z-score [10] | PBM binding z-score [11] | PBM binding z-score [12] | PBM binding z-score [13] | PBM binding z-score [14] | PBM binding z-score [15] | PBM binding z-score [16] | PBM binding z-score [17] | PBM binding z-score [18] | PBM binding z-score [19] | PBM binding z-score [20] |
| --- | --- | --- | --- | --- | --- | --- | --- | --- | --- | --- | --- | --- | --- | --- | --- | --- | --- | --- | --- | --- |
| AAGACAGGGTCACTAGGCCAGAGTAGGTACGAAT | 5.99 | 3.14 | -0.215 | 3.25 | -0.368 | 5.62 | 7.53 | 6.21 | 2.71 | 5.21 | 3.14 | 5.06 | 0.632 | 0.999 | 1.27 | 2.89 | 0.212 | 4.16 | -0.193 | 4.21 |
| CCTAGCAGGCCTATCTGGGTCACTCAAGGCTTGA | 0.317 | 0.546 | -0.58 | 0.838 | -1.2 | 3.07 | 1.7 | 2.01 | -0.0826 | 1.15 | 3.65 | 4.63 | -0.467 | -0.863 | 0.541 | 0.789 | -0.468 | 1.38 | -0.645 | 0.909 |
| CCTAGTAGGTCAAGGTCACACACGCTATAGGTAC | 6.32 | 5.5 | 2.71 | 4.64 | 1.12 | 5.98 | 9.25 | 7.51 | 5.53 | 7.55 | 8.26 | 7.96 | 1.56 | 0.61 | 3.98 | 4.96 | 1.81 | 5.14 | 2.09 | 5.1 |
| TCTTGTAGATCAGCATGTTAAGAAAGCTGGCCAA | 0.0411 | 0.107 | -0.479 | 0.0271 | -0.503 | 0.231 | -0.371 | 1.52 | 2.44 | 2.19 | 1.61 | -0.0359 | -0.2 | 0.837 | -0.198 | 0.127 | -0.264 | 0.0601 | -0.0517 | -0.19 |
| CATCCAAGGTCAGCAGGTCAGTGAAAGCGACGTG | 6.25 | 4.68 | 1.66 | 3.31 | 0.653 | 4.79 | 4.86 | 4.71 | 1.81 | 3.37 | 3.12 | 4.02 | 0.104 | 0.555 | 4.34 | 3.82 | 1.14 | 5.21 | 2.38 | 5.17 |
| GGAACGAGGGCGTTCGAGTTGATAGCATGGCGAT | -0.0904 | -0.232 | -0.938 | -0.656 | -0.964 | -0.0431 | 0.127 | -0.547 | -0.579 | -0.797 | 1.14 | 0.591 | -1.48 | -0.922 | -0.718 | 1.88 | 0.811 | 0.317 | -0.727 | 0.422 |
| GCGACTGGGGCATCAGCACGTTACCATAACTTAA | -0.278 | -0.417 | -0.429 | 0.31 | -0.932 | 0.476 | 0.927 | 0.64 | -0.0937 | 0.15 | 3.89 | 3 | 0.00267 | -0.723 | -0.048 | -0.493 | -0.113 | -0.399 | -0.0529 | 0.327 |

Reference: the supplement of paper PMC6555819
